Here are results for 40 compounds from PubChem BioAssay (Tox21).

Where “and” joins values, the source holds several entries; their conditions need not be identical. Equal entries are not always repeated. Calls of active or inactive are those of the source. Where a call stands in place of a potency, no number is given. The call rests on the fitted dose curve; in most records, active means well fitted curve in the direction sought with a large enough effect in the repeat runs; inconclusive means weak or mixed curves; inactive means flat fitted curve, though single readings scatter.
Potency means the concentration at half of the fitted maximal effect.

The assay can be described thus: qHTS assay to test for compound auto fluorescence at 535 nm (green) in HepG2 cells (AID 720675). The following applies: green autofluorescence 485/535 nm, 1 h; series mostly up to 91.3 µM. An excerpt:
National Center for Advancing Translational Sciences [NCATS]
NIH Chemical Genomics Center [NCGC]
U.S. Environmental Protection Agency [EPA]
National Institutes of Environmental Health Sciences [NIEHS]
National Toxicology Program [NTP]
U.S. Food and Drug Administration [FDA]
Compound auto fluorescence often interferes with screening of the compound library against various biological targets and signaling pathways. Some of these compounds may have fluorophoric properties. Such properties may interfere with the assay outputs resulting in false positives and/or negatives. To decrease such complications and ensure the compound activities are relevant in terms of biological response, the Tox21 10K compound library was screened for auto fluorescence.
From the fluorophores used as reporter signals in our screening assays, the auto fluorescence equivalencies of compounds against three fluorophores have been evaluated: Triamterene, Fluorescein and Rose Bengal sodium for blue, green and red fluorescence, respectively. The fluorescence intensities were measured using Excitation/Emission wavelengths at 405/460nm, 485/535nm and 540/590nm for blue, green and red labels, respectively. This assay includes the green fluorescence data.
Tox21 Assay Protocol Summary:
2,000 HepG2 cells in 5 uL of culture medium (MEM containing 10% FBS) per well were dispensed into black wall/clear bottom 1536-well plates using a Multidrop Combi Dispenser (ThermoFisher Scientific, Waltham, MA). The assay plates were incubated overnight at 37 C to allow cell attachment to the well bottom, followed by the transfer of 23 nL compound or DMSO vehicle by a pintool work station (Kalypsys , San Diego, CA). After the assay plates were incubated for 1 hr at 37 C and 5% CO2, fluorescence intensities in the assay plates were measured by an Envision (PerkinElmer, Shelton, CT) plate reader using three labels for measuring blue, green and red fluorescence at […] 460, 535 and 590 nm respectively.
For orientation: qHTS replaces the single test concentration by a dilution series.
As for `CC(=O)OC(C)C`, the Potency result is “inactive”.

Regarding `CC(=O)Oc1c(C)c(C)c2c(c1C)CC[C@@](C)(CCC[C@H](C)CCC[C@H](C)CCCC(C)C)O2`, the Potency result is “inactive”.

With `O=C(O)c1cc(=O)[nH]c(=O)[nH]1`, the Potency result is “inactive”.

For `C=C[Si](OCCOC)(OCCOC)OCCOC`, the Potency result is “inactive”.

For `CC(C)(Oc1ccc(Cl)cc1)C(=O)O`, the Potency result is “inactive”.

On to `CC(C)(C)c1cccc(C(C)(C)C)c1O`, for which the Potency result is “inactive”.

With `CC/C(=C(/CC)c1ccc(O)cc1)c1ccc(O)cc1`, the Potency result is “inactive”.

On to `Cc1ccc(C(C)(C)C)cc1`, for which the Potency entry is “inactive”.

On to `O=C(O)CCCC(=O)O`, for which the Potency entry was “inactive”.

With `CN(C)C`, the Potency result is “inactive”.

For the compound `CC(C)[C@@H]1CC[C@@H](C)CC1=O`, the Potency entry was “inactive”.

On to `Brc1nc2ccccc2s1`, for which the Potency entry was “inactive”.

As for `COC(=O)c1ccc(C)cc1`, the Potency result is “inactive”.

Regarding `Cc1cccc(Nc2ccccc2C(=O)O)c1C`, the Potency entry is “inactive”.

As to `c1ccc2cc3ccccc3cc2c1`, the Potency entry was “inactive”.

In the case of `CCCCCCOCCOCCO`, the Potency result is “inactive”.

Consider `Clc1ccc(Sc2cc(Cl)c(Cl)cc2Cl)cc1`, for which the Potency result is “inactive”.

On to `CCC(Cc1c(I)cc(I)c(N)c1I)C(=O)O` (stereo not given), for which the Potency result is “inactive”.

For the compound `NCCS(=O)(=O)O`, the Potency result was “inactive”.

In the case of `CC(=O)[C@@]1(O)CC[C@H]2[C@@H]3C[C@H](C)C4=CC(=O)C=C[C@]4(C)[C@@]3(F)[C@@H](O)C[C@@]21C`, the Potency entry was “inactive”.

For the compound `C=C[C@H]1CN2CC[C@H]1C[C@H]2[C@H](O)c1ccnc2ccc(OC)cc12`, the Potency result was “inactive”.

Turning to `Cc1ccc(S(=O)(=O)O)cc1C`, the Potency entry is “inactive”.

Turning to `O=C(O)COCCN1CCN(C(c2ccccc2)c2ccc(Cl)cc2)CC1` (stereo not given), the Potency result is “inactive”.

`C/C=C/C(=O)N(CC)c1ccccc1C`: the Potency entry is “inactive”.

Turning to `IC(I)I`, the Potency result was “inactive”.

For the compound `CC(C)=CCO`, the Potency result was “inactive”.

`C[C@]12CC[C@@H]3c4ccc(O)cc4CC[C@H]3[C@@H]1CC[C@H]2O`: the Potency entry was “inactive”.

For `COc1ccc(-c2coc3cc(O)cc(O)c3c2=O)cc1`, the Potency entry was “inactive”.

As to `C=C[C@@]1(C)CC(=O)[C@]2(O)[C@@]3(C)[C@@H](O)CCC(C)(C)[C@@H]3[C@H](O)[C@H](OC(C)=O)[C@@]2(C)O1`, the Potency result is “inactive”.

For the compound `CCCCCCCCCCC(CO)CCCCCCCC` (stereo not given), the Potency entry was “inactive”.

Regarding `CN(Cc1cnc2nc(N)nc(N)c2n1)c1ccc(C(=O)N[C@@H](CCC(=O)O)C(=O)O)cc1`, the Potency entry was “inactive”.

For the compound `CC(=O)O[C@]1(C(C)=O)CC[C@H]2[C@@H]3C=C(Cl)C4=CC(=O)CC[C@]4(C)[C@H]3CC[C@@]21C`, the Potency result is “inactive”.

`O=C1OC2(c3ccccc31)c1cc(I)c(O)c(I)c1Oc1c2cc(I)c(O)c1I`: the Potency is 14.1 µM (active) and 10 µM (active) and 17.8 µM (active).

Regarding `COC(=O)C(C)Oc1ccc(Oc2ncc(C(F)(F)F)cc2Cl)cc1` (stereo not given), the Potency result was “inactive”.

As for `Nc1cc(Cl)c(N)c(Cl)c1`, the Potency entry was “inactive”.

On to `CC(=O)[C@H]1CC[C@H]2[C@@H]3CC=C4C[C@@H](O)CC[C@]4(C)[C@H]3CC[C@]12C`, for which the Potency entry was “inactive”.

As to `C[C@]12CC[C@@H]3c4ccc(O)cc4CC[C@H]3[C@@H]1CC[C@@H]2O`, the Potency entry was “inactive”.

On to `C[C@]12C=CC(=O)C=C1CC[C@H]1[C@@H]3C[C@@H](O)[C@](O)(C(=O)CO)[C@@]3(C)C[C@H](O)[C@@]12F`, for which the Potency result is “inactive”.

`CCCCCCCCCCCCCO`: the Potency entry was “inactive”.

With `CCC(=O)O[C@H]1[C@H](O[C@@H]2[C@@H](C)[C@H](O[C@H]3C[C@@](C)(OC)[C@@H](O)[C@H](C)O3)[C@@H](C)C(=O)O[C@H](CC)[C@@](C)(O)[C@H](O)[C@@H](C)C(=O)[C@H](C)C[C@@]2(C)O)O[C@H](C)C[C@@H]1N(C)C`, the Potency result was “inactive”.
